Source: PubChem
BL2 CD40 inh: CD40 pathway inhibition in BL2 cells; BL2 NF-kB luciferase reporter, CD40L-induced, 4 h; inhibition, % at 10 µM; 83,000 tested, 0.94% active; AID 1053188;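 active means mean inhibition of at least 50% with a set share of replicates also reaching that level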
Numbers stand for hits; - = inactive; + = active, no number; [ ] = another dose, or the depositor's remark. This excerpt belongs to a sample that is enriched for hits.

SMILES | BL2 CD40 inh
CCS(=O)(=O)N1Cc2ccccc2CC1C(=O)N(C)CC(=O)Nc1ccc(F)c(F)c1F (stereo not drawn) | -
NC1=NC2(CCCCC2)n2c(nc3ccccc32)N1 | -
CNC(=O)c1cc2c(s1)CCCCCC2 | -
O=C(/C=C/c1ccc2c(c1)OCO2)c1ccccn1 | -
CN(C)C1(CNC(=O)C2CCN(S(=O)(=O)c3c(Cl)cccc3Cl)CC2)CCCCC1 | -
O=C(Nc1ccccc1N1CCOCC1)c1cnccn1 | -
CC(=O)Nc1ccc([N+](=O)[O-])cn1 | -
Cc1ccc(-c2ccc(C3[C@H]4CNC[C@@H]3N4S(=O)(=O)c3cn(C)cn3)cc2)cc1 (stereo partly drawn) | -
O=c1[nH]c(=O)n(C2CCCO2)cc1F (stereo not drawn) | -
O=C(c1ccccn1)N1C[C@@H]2[C@H](c3ccccc31)[C@H](CO)N2C(=O)C1CCCCC1 | -
O=C(Cn1ncc(Cl)c(Cl)c1=O)c1ccc2c(c1)OCCO2 | 97.8
CN(Cc1ccccc1NS(=O)(=O)c1ccc2ccccc2c1)C1CCCCC1 | -
O=C1c2ccccc2-c2c1c1ccccc1c(=O)n2CCO | -
C[C@H](CO)N1C[C@H](C)[C@@H](CN(C)Cc2ccc(Cl)c(Cl)c2)OCCCC[C@H](C)Oc2ccc(NS(=O)(=O)c3cccs3)cc2C1=O | 50.6[25 µM]
O=C(COC(=O)Cc1ccsc1)Nc1ccc(Cl)cc1F | -
O=C(Cc1ccccn1)N[C@H]1C=C[C@@H](CC(=O)N2CCCCC2)O[C@@H]1CO | -
CCCNC(=O)N(C)C[C@H]1Oc2cc(C#C[C@H](C)O)ccc2S(=O)(=O)N([C@H](C)CO)C[C@H]1C | -
CCN1C(=O)C(CC(=O)Nc2ccc(F)cc2)N(Cc2ccc3c(c2)OCO3)C1=S (stereo not drawn) | -
COc1cccc(CNC(=O)[C@H]2[C@H](CO)[C@H]3Cn4c(ccc(-c5cccnc5)c4=O)[C@@H]2N3C(C)=O)c1 | -
COc1ccc(CC2C(=O)NC(C)C(=O)N(C)C3Cc4ccc(cc4)Oc4cc(ccc4O)CC(C(=O)NC(C)C(=O)NC(C)C(=O)N2C)N(C)C3=O)cc1 (stereo not drawn) | 67.1
CCOC(=O)C1(C)CCCN(C(=O)c2c(-c3ccccc3)noc2C)C1 (stereo not drawn) | -
CC(=O)NCc1nnc2c3ccccc3c(-c3ccccc3)nn12 | -
C/C=C/c1ccccc1[C@@H]1[C@H](C#N)N(C(=O)CN2CCOCC2)[C@H]1CO | -
Cc1[nH]c2ccccc2c1C(c1ccncc1)N1CCN(c2ccccn2)CC1 (stereo not drawn) | -
COc1ccc(CC(=O)Oc2ccc(F)c(F)c2)cc1S(=O)(=O)N1CCOCC1 | -
SMILES | BL2 CD40 inh
COc1ccc(S(=O)(=O)N(C)C[C@H]2Oc3ccc(NC(=O)CCN4CCOCC4)cc3CC(=O)N([C@H](C)CO)C[C@@H]2C)cc1 | -
O=C(CC(=O)Nc1ccccn1)Nc1ccccn1 | -
COc1cccc(C(=O)Nc2ccc3c(c2)C(=O)N(C)C[C@@H](OC)[C@H](C)CN(C(=O)C2CCCC2)[C@H](C)CO3)c1 | -
C[C@H]1CN([C@@H](C)CO)C(=O)c2ccccc2-c2ccccc2CO[C@@H]1CN(C)C(=O)Nc1ccc(F)cc1 | -
CN(C)C(=O)c1cccc(-c2ccc(C3[C@@H]4CN(C(=O)c5ccccn5)C[C@H]3N4)cc2)c1 (stereo partly drawn) | -
CCCCNC(=O)c1ccccc1NC(=O)CCC | -
CCCN1C[C@@H](C)[C@@H](OC)CN(C)C(=O)c2cc(NC(=O)NC3CCCC3)ccc2OC[C@H]1C | -
N#Cc1cccc(-c2ccc3c(c2)[C@H]2[C@H](CCN2C(=O)CN2CCOCC2)[C@@H](CO)N3)c1 | -
C[C@H]1CN([C@@H](C)CO)C(=O)c2cc(NC(=O)Nc3ccc(C(F)(F)F)cc3)ccc2O[C@H]1CN(C)S(=O)(=O)c1ccc(Cl)cc1 | -
O=C(C[C@H]1C[C@@H]2c3cc(NC(=O)C4CCOCC4)ccc3O[C@@H]2[C@@H](CO)O1)NCc1ccc(Oc2ccccc2)cc1 | -
C[C@H]1CCCCO[C@H](CN(C)C(=O)c2ccccc2)[C@@H](C)CN([C@@H](C)CO)C(=O)c2cc(NC(=O)NC3CCCCC3)ccc2O1 | -
N#Cc1ccc(-c2ccc3c(c2)[C@@H]2[C@@H](CCN2C(=O)C2CC2)[C@H](CO)N3)cc1 | -
COc1ccc(NC(=O)CN(C)CC(=O)Nc2sc3c(c2C#N)CCC3)cc1 | -
N#C[C@@H]1[C@H](c2ccccc2-c2ccc(F)cc2)[C@H](CO)N1C(=O)NC1CCCCC1 | -
CCc1c(C(=O)N2CCCN(C)CC2)csc1C | -
Cn1ccc2cc3c(cc21)CCN3C(=O)Nc1cccnc1 | +[25 µM]
O=C1C(F)=CC(COC(c2ccccc2)(c2ccccc2)c2ccccc2)OC1n1cc(F)c(=O)[nH]c1=O (stereo not drawn) | 100.7
CCN1C(=O)C(CC(=O)Nc2ccc(F)cc2)N(Cc2ccco2)C1=S (stereo not drawn) | 37.2
Cc1cnc(NC(=O)c2cc3c(s2)CCCC3)s1 | 65.3
COc1ccc(S(=O)(=O)N(C)C[C@H]2Oc3ccc(NC(=O)Nc4ccc(C(F)(F)F)cc4)cc3C(=O)N([C@@H](C)CO)C[C@@H]2C)cc1 | 73.8[25 µM]
CC(=O)Nc1nc(C2COc3ccccc3O2)cs1 (stereo not drawn) | -
C=C1C(=O)OC2C1CCC(C)C1C=CC(=O)C12C (stereo not drawn) | -
Cc1[nH]c2ccccc2c1CCO | -
Cc1ccc(S(=O)(=O)N[C@H]2CC[C@@H](CCn3cc(C4CCCC4)nn3)O[C@@H]2CO)cc1 | -
C[C@@H]1C[C@H](Nc2ccccc2)c2ccccc2N1C(=O)c1cccnc1 | 19.6
C[C@@H]1CN([C@H](C)CO)C(=O)c2c(c3ccccc3n2C)-c2ccccc2CO[C@@H]1CN(C)S(=O)(=O)Cc1ccccc1 | -
O=C(COc1ccccc1)c1ccccc1 | -
COc1ccc(CNC(=O)N(C)C[C@@H]2OCc3ccccc3-c3ccccc3C(=O)N([C@@H](C)CO)C[C@H]2C)cc1 | -
O=C(C#Cc1ccccc1)c1ccccc1 | 89
